# PubChem BioAssay (NCATS)
# Records with an inconclusive call do not appear. Calls of active or inactive are those of the source. Unless noted, calls come from the whole dose curve; as a rule, active = well fitted curve in either direction with a large enough effect (not every such curve was filed as active); inconclusive = small, poorly fitted or top-dose-only effect, or another doubt; inactive = flat fitted curve, though single readings scatter.
# Legend:
# [1] = biological target: Lysosomal acid glucosylceramidase (Homo sapiens) (UniProt P04062); assay: Glucocerebrosidase-p2 (AID 348; in the data active = potency below about 10 µM; note: potency is the fitted concentration of half-maximal effect); conditions: purified GBA, blue fluorogenic substrate, 40 min
# Sequence of Lysosomal acid glucosylceramidase (Homo sapiens) (P04062 whole entry, looked up): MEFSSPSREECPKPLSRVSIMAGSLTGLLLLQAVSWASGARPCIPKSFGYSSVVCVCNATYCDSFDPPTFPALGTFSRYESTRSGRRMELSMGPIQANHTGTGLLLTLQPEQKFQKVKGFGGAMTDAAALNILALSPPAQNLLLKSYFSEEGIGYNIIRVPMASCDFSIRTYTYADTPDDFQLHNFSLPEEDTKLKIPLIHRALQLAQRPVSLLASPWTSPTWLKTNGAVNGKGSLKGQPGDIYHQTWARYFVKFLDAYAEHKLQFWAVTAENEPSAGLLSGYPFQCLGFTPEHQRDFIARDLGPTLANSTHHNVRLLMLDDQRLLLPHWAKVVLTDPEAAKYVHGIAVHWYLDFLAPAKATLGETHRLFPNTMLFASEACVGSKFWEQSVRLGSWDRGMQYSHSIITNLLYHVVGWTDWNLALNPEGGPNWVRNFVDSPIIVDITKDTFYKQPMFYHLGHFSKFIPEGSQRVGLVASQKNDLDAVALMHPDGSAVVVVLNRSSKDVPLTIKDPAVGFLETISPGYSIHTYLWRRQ
# How it was run: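 Normal human glucocerebrosidase (0.2 nM) with blue fluorogenic substrate (80 uM final) in citrate/phosphate pH 5.9 with 10mM sodium taurocholate, 0.01% tween-20; 40 min RT, NaOH/glycine stop; fluorescence Ex 365/Em 440; AC50 from a titration from 0.6 nM upwards.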
# [2] = AP1 Signaling Pathway (AID 357); conditions: ME-180 AP-1-bla reporter, EGF-induced, beta-lactamase ratio, 5 h; at 7.69 µM (top of the series) unless noted;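 note: ME-180 reporter cells stimulated with EGF at its EC50 level; % is set by controls: 0 for no effect and ±100 for the full control effect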
# How it was run: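 Cells are seeded overnight, exposed to compound titrations and an EC50 level of EGF for 5 hours at 37 °C, then loaded with CCF4 dye for 2.5 hours. Beta-lactamase activity under the AP-1 element is read as a blue/green ratio.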
# [3] = biological target: Cytochrome P450 1A2 (Homo sapiens) (UniProt P05177); assay: p450-cyp1a2 (AID 410; calls by dose curve; note: potency is the fitted concentration of half-maximal effect;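 for activity change, negative = inhibition: -100% = full effect of reference inhibitor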); conditions: recombinant CYP1A2, luciferin-ME demethylation, luminescence; series mostly up to 57 µM
# Sequence of Cytochrome P450 1A2 (Homo sapiens) (P05177 whole entry, looked up): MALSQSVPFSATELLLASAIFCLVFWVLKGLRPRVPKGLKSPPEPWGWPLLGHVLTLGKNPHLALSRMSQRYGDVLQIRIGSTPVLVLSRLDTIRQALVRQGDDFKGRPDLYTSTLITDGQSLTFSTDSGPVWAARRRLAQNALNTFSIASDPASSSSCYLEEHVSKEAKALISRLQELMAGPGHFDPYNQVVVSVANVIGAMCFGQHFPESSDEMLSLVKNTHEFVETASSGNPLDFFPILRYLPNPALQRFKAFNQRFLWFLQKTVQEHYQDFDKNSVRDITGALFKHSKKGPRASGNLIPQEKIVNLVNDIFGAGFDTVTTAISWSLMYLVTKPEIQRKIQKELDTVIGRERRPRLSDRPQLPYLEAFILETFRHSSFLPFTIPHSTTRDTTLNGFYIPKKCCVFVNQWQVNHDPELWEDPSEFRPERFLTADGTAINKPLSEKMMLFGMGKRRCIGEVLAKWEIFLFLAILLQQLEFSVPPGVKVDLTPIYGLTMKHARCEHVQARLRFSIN
# How it was run: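 O-Demethylation of luciferin 6' methyl ether by human CYP1A2 is monitored as luciferase luminescence. Substrate sits at Km (100uM); enzyme is 20nM. Values are scaled to 57 uM furafylline as maximal inhibition.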
# [4] = Stat Signaling Pathway (AID 446); conditions: ME-180 SIE beta-lactamase reporter, IL-6 stimulated, 5 h; at 7.69 µM (top of the series) unless noted;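 note: ME-180 cervical cancer cells given 40 pM IL-6 alongside compound; SIE-controlled beta-lactamase reporter measured as 460/530 nm FRET emission ratio; % is set by controls: 0 for no effect and ±100 for the full control effect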
# How it was run: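 Emission at 460 and 530 nm (excitation 405 nm) reports SIE-controlled beta-lactamase in ME-180 cells. Cells received compound with 40 pM IL-6 for 5 hrs at 37 C; data scaled between 300 pM IL-6 and 125 nM JAK-inhibitor controls.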
# [5] = biological target: Glucocorticoid receptor (Homo sapiens) (UniProt P04150); assay: GR-EFC Redistribution (AID 451; calls by dose curve; note: potency is the fitted concentration of half-maximal effect); conditions: CHO-K1 GR-EFC translocation, beta-gal luminescence, 2 h
# Sequence of Glucocorticoid receptor (Homo sapiens) (P04150 whole entry, looked up, the tested form may be a part): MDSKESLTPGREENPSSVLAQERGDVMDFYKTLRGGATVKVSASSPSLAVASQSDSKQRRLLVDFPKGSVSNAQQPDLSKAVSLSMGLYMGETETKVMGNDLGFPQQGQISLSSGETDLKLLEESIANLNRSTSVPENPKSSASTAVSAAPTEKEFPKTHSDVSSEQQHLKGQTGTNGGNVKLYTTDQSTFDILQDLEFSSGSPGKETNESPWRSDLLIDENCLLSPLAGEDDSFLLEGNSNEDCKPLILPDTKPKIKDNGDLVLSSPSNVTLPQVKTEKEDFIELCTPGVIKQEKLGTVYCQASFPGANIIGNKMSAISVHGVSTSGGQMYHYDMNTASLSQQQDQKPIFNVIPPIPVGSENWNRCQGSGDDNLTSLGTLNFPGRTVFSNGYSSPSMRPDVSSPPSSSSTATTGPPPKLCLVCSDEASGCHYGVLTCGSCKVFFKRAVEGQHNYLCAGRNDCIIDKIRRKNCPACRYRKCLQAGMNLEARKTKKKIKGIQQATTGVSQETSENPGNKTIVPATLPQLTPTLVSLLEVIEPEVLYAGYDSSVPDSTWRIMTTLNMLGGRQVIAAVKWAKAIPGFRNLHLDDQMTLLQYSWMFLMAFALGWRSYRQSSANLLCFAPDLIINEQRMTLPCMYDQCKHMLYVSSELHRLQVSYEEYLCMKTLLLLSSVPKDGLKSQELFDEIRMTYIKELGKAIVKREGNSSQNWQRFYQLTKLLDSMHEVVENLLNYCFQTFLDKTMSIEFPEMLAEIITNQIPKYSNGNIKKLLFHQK
# How it was run: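 Translocation of GR-ED fusion to nuclear EA restores b-gal, read by luminescence after 1 h room-temperature detection. Engineered CHO-K1 biosensor cells, 1,000/well, exposed 2 h at 37 C to titrations up to 46 uM final.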
# [6] = biological target: Mitogen-activated protein kinase 10 (Mus musculus) (UniProt Q61831); assay: JNK3 AlphaScreen Assay (AID 530); conditions: JNK3 lysate, c-Jun phosphorylation; series mostly up to 57.1 µM;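 note: kinase came from lysate of stimulated human HepG2 cells; signal reports phosphorylation of biotinylated GST-cJun 1-79 at Ser73 with 10 µM ATP; % is set by controls: 0 for no effect and ±100 for the full control effect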
# How it was run: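 qHTS titrations with 15 min compound pre-incubation before adding ATP (10 uM final). Read-out: AlphaScreen of Ser73-phosphorylated biotin-GST-cJun using HepG2 lysate JNK3 activated by IL-1β and TNFα.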
# [7] = biological target: 3',5'-cyclic-AMP phosphodiesterase 4B (Homo sapiens) (UniProt Q07343); assay: qHTS Assay for Inhibitors of PDE-IV (AID 607; active = well fitted activation curve with a large enough effect in the main read-out, with a control signal flat, not every such curve was filed as active; note: % of control where 0% means no effect); conditions: HEK293 ACTOne CNG channel cells, membrane potential fluorescence; series mostly up to 22.9 µM
# Sequence of 3',5'-cyclic-AMP phosphodiesterase 4B (Homo sapiens) (Q07343 whole entry, looked up): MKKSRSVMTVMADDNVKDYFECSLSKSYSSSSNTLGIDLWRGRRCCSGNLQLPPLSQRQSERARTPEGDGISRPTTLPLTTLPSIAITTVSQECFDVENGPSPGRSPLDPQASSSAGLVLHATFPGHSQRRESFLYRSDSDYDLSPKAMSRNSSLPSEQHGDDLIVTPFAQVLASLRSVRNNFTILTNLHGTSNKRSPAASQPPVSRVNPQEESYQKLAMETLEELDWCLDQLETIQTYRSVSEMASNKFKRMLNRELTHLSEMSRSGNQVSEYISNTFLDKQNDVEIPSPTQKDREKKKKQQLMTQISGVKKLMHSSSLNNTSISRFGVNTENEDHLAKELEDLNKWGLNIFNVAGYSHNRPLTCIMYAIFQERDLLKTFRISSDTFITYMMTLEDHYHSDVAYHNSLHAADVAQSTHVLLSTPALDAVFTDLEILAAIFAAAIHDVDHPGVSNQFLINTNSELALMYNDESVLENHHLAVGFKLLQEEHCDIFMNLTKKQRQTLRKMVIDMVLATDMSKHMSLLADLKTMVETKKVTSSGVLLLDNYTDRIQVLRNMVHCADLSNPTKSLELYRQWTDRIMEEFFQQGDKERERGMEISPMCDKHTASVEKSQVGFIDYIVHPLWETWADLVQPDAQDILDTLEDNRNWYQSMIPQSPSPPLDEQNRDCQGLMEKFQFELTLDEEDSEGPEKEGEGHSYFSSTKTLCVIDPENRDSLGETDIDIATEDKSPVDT
# How it was run: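 The readout is membrane depolarisation from a cAMP-sensing CNG channel, detected with a potential dye at ex 535/em 590. Cells were HEK293-derived (endogenous PDE-IV) at 1000 cells/well, titrated up to 22.9 uM final.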
# [8] = biological target: Cytochrome P450 2C19 (Homo sapiens) (UniProt P33261); assay: qHTS Assay for Inhibitors and Substrates of Cytochrome P450 2C19 (AID 899; active = well fitted curve in the direction sought with a large enough effect; an effect the other way counts as inactive or inconclusive; note: nearly all actives have a fitted effect of over 60% in size; note: potency is the fitted concentration of half-maximal effect); conditions: recombinant CYP2C19, luciferin-H EGE luminescence; series mostly up to 57.1 µM
# Sequence of Cytochrome P450 2C19 (Homo sapiens) (P33261 whole entry, looked up): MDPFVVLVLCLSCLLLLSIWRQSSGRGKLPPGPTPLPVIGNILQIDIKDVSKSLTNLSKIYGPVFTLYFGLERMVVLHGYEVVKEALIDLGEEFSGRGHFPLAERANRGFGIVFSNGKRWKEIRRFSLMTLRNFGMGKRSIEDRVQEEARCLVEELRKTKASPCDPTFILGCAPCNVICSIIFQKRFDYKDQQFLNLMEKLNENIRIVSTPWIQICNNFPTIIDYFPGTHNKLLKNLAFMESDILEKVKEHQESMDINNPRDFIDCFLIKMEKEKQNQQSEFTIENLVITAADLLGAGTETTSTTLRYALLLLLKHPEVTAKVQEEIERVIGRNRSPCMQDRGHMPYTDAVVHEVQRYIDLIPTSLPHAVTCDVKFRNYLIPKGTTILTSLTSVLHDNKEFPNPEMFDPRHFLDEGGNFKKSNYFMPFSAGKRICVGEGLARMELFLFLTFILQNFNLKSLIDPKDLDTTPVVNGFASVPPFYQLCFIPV
# How it was run: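 5nM enzyme + 10uM Luciferin-H EGE (=KM), 50mM KPO4; cpd pin-transferred, 10 min 37C; NADPH regen, 60 min 37C; stopped w/ luciferin detection reagent, 20 min; luminescence. Normalized to 57uM ketoconazole (AC100).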
# [9] = qHTS Assay for Lipid Storage Modulators (AID 1519; calls by dose curve); conditions: Drosophila S3 cells, BODIPY lipid droplet/cell ratio, laser cytometry, cells loaded with oleic acid; for activity change, negative = inhibition: at 57.5 µM (top of the series)
# How it was run: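 Cells seeded at 5,000 per well were treated with compounds over a concentration series and loaded with oleic acid (400 uM, as added). Lipid droplet fluorescence (488 nm excitation, 500-530 nm channel) was read by laser-scanning cytometry and normalized to 20 uM Triacsin C.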
# [10] = Primary qHTS for small molecule stabilizers of the endoplasmic reticulum resident proteome: Secreted ER Calcium Modulated Protein (SERCaMP) assay (AID 1508630; active = well fitted curve in the direction sought with a large enough effect; an effect the other way counts as inactive or inconclusive; note: % is set by controls: 0 for no effect and ±100 for the full control effect); conditions: SH-SY5Y GLuc-SERCaMP (Gaussia luciferase released on ER calcium loss) secretion, thapsigargin, luminescence; series mostly up to 38.4 µM
# How it was run: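 The SH-SY5Y reporter protocol was run at 3 concentrations up to 38.3 uM (primary) or 11 concentrations (follow-up): 16 h compound, 100 nM thapsigargin for 4 h, then extracellular luciferase luminescence.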
# [11] = biological target: Cytochrome P450 2D6 (Homo sapiens) (UniProt P10635); assay: qHTS Assay for Inhibitors and Substrates of Cytochrome P450 2D6 (AID 891; active = well fitted curve in the direction sought with a large enough effect; an effect the other way counts as inactive or inconclusive; note: potency is the fitted concentration of half-maximal effect; nearly all actives have a fitted effect of over 60% in size); conditions: recombinant CYP2D6, luciferin-ME EGE luminescence; series mostly up to 57.1 µM
# Sequence of Cytochrome P450 2D6 (Homo sapiens) (P10635 whole entry, looked up): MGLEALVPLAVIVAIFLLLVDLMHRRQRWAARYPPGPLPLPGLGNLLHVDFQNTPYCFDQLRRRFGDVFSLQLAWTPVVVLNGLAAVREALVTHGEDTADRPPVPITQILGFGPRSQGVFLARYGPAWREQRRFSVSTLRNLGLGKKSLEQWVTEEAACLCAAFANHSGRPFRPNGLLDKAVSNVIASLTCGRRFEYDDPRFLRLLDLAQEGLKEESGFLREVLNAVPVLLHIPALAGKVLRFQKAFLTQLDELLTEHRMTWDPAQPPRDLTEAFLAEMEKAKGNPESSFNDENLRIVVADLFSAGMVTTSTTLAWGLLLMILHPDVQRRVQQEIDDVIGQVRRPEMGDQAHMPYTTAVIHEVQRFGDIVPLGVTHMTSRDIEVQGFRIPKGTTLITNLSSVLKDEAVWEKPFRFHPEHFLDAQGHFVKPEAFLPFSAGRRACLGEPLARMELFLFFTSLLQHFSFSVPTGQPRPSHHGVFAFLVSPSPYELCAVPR
# How it was run: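 Luminescent read-out of luciferin formed by 5 nM human CYP2D6 demethylating 30 uM Luciferin-ME EGE (Km level) over 60 min at room temperature after NADPH regeneration addition. Data normalized to full inhibition by 1.43 uM quinidine.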
# [12] = qHTS Assay for Identification of Small Molecule Agonists for Hypoxia Response Element Signaling Pathway (AID 914; active = well fitted activation curve with a large enough effect in the signal ratio, with a control signal flat, not every such curve was filed as active; the % refers to the signal ratio; note: % of control where 0% means no effect); conditions: ME-180 (cervical carcinoma) HRE-bla reporter, beta-lactamase ratio, CoCl2, 17 h; activation: stronger effect = higher value
# How it was run: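 Cells were plated overnight, pin-dosed with compound in a titration series, co-stimulated with EC50 CoCl2 and incubated 17 hours at 37 degrees Celsius. CCF4 substrate was then loaded, and AC50 values came from the 460nm/530nm ratio.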
# [13] = biological target: Cytochrome P450 3A4 (Homo sapiens) (UniProt P08684); assay: qHTS Assay for Activators of Cytochrome P450 3A4 (AID 885; active = well fitted curve in the direction sought with a large enough effect; an effect the other way counts as inactive or inconclusive; note: nearly all actives have a fitted effect of over 65% in size); conditions: recombinant CYP3A4, Luciferin-PPXE luminescence, 60 min; series mostly up to 57.1 µM
# Sequence of Cytochrome P450 3A4 (Homo sapiens) (P08684 whole entry, looked up): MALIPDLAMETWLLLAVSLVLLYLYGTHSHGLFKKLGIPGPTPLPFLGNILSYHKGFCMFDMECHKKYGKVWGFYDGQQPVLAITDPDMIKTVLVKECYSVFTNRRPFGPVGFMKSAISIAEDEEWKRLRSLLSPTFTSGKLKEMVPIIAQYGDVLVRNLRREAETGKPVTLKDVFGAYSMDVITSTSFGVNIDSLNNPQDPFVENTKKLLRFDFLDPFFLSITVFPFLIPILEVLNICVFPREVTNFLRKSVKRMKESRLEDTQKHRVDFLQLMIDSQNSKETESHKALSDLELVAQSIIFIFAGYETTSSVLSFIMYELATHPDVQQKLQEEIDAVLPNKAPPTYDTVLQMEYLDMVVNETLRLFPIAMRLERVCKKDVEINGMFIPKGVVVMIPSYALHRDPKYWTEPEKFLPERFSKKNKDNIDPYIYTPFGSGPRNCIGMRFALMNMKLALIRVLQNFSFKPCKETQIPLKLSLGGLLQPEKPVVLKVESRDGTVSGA
# How it was run: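 Activators are scored by enhanced luminescence from CYP3A4 conversion of luciferin-PPXE (25uM, equal to KM) to luciferin, after 60 min at RT with an NADPH-regenerating system.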
# [14] = measured here: cell count channel max response
# [15] = measured here: lipid channel max response
SMILES,Potency [1],"activity change, negative = inhibition [2]",Potency [3],"activity, negative = inhibition [4]",Potency [5],Potency [6],Potency [7],Potency [8],"activity change, negative = inhibition [9]","max response [9, 14]","max response [9, 15]",outcome [10],Potency [11],activation [12],Potency [13]
c1ccc(C(c2ccccc2)N2CCC3(CCNCC3)CC2)cc1,> 11.4 µM (inactive),-10.6% (inactive),inactive,0.474% (inactive),> 46 µM (inactive),inactive,inactive,3.98 µM (active),-5.07% (inactive),27.4%,21.5%,inactive,,,
COC(=O)N1CCC2(CCN(Cc3ccccc3OC)CC2)CC1,> 11.4 µM (inactive),8.84% (inactive),inactive,-8.38% (inactive),> 46 µM (inactive),inactive,inactive,,2.37% (inactive),6.33%,9.77%,inactive,2 µM (active),2.91% (inactive),
COCC(=O)N1CCC[C@@]2(CCN(C(c3ccccc3)c3ccccc3)C2)C1,> 11.4 µM (inactive),0.34% (inactive),12.6 µM (active),-0.903% (inactive),> 46 µM (inactive),inactive,inactive,,-13.8% (inactive),-8.5%,-21.2%,inactive,6.31 µM (active),,inactive
O=C(c1csnn1)N1CCC2(CCCN(Cc3ccccc3)C2)CC1,> 11.4 µM (inactive),9.34% (inactive),inactive,-5.61% (inactive),> 46 µM (inactive),inactive,inactive,,3.37% (inactive),10.8%,18%,inactive,1.26 µM (active),,
Cn1cccc1C(=O)N1CCC2(CCN(Cc3ccncc3)CC2)CC1,> 11.4 µM (inactive),-3.94% (inactive),15.8 µM (active),-9.94% (inactive),,inactive,inactive,,4.51% (inactive),-5.01%,3.28%,inactive,,-5.1% (inactive),inactive
COc1ccccc1CN1CCC2(CCNCC2)CC1,> 11.4 µM (inactive),-18.9% (inactive),inactive,6.24% (inactive),> 46 µM (inactive),inactive,inactive,,-2.64% (inactive),1.08%,-0.266%,inactive,0.0316 µM (active),,
O=C(c1ccncc1)N1CCC2(CCN(Cc3ccccc3)CC2)CC1,> 11.4 µM (inactive),3.68% (inactive),inactive,-6.01% (inactive),> 46 µM (inactive),inactive,inactive,inactive,3.67% (inactive),13.9%,18.6%,inactive,,,inactive
